26 molecules from PubChem BioAssay AID1272365 (Small Molecule Screening Facility, UW Madison, 2018) can be followed below.

Several values for one entry are separate records, joined by “and”; a condition that tells them apart may be missing. Identical values can stand only once. In all, about 430,000 compounds went through this assay and about 2,600 (0.6%) were called active. This excerpt belongs to a sample that is enriched for actives. Unmarked numbers belong to inactive results. No stated cut-off is given here; in the data, active means inhibition mostly above about 37% (no sharp cut-off); inactive means mostly below about 20%.

Broadly, the inhibition is the change of the read-out against control, counted positive when it falls.

In the experiment the test system is PriA–SSB C-terminal tail interaction (Klebsiella pneumoniae). The experiment can be described thus: blocks PriA binding to SSB C-terminal tail, primary screen, biochemical, AlphaScreen (AID 1272365).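 Further: plate controls were negative control peptide for no effect and reference peptide for full effect.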 As to conditions: AlphaScreen SSBct-PriA binding, biotinylated peptide; at 33 µM, hits give high values. (In general: In Alpha technology, singlet oxygen from a donor bead excites a nearby acceptor bead.)
As to `O=C(C1CCCC1)N1CCc2ccc(NS(=O)(=O)CCc3ccccc3)cc21`, the inhibition was 5%.

Turning to `COc1ccccc1C(=O)N1CCN=C1SCc1cccnc1`, the inhibition is -0.73%.

Regarding `COc1cc(OC)c2ccc(=O)oc2c1C(CCN1CCN(c2ccccc2)CC1)c1ccc2c(c1)OCO2` (stereo unspecified), the inhibition is 41.6% (active).

For `COc1ccc(OC)c(NC(=O)c2ccc(S(=O)(=O)NC3CC3)cc2)c1`, the inhibition was 16%.

For `Cc1ccc2c(CC(=O)NCc3ccccc3Cl)cc(=O)oc2c1`, the inhibition is -3%.

Turning to `COc1ccc(-c2nc3n(c2Br)CCC3)cc1`, the inhibition was 18.6%.

Consider `CC1(C)C(=O)NCCN1C(=O)Cc1ccc2c(c1)OCO2`, for which the inhibition is -2% and -8%.

Take `CC(NC(=O)c1ccco1)C(=O)Nc1nc(-c2ccccn2)cs1` (stereo unspecified): the inhibition is 74.4% (active).

Turning to `N#Cc1nccnc1N1CCC(CNC(=O)c2cc(=O)c3ccccc3o2)CC1`, the inhibition was -11%.

Consider `COc1ccc(C(=O)Nc2ccc(S(C)(=O)=O)cc2)cc1`, for which the inhibition was -8%.

For the molecule `Cc1ccc(OCC(=O)Oc2ccccc2[N+](=O)[O-])cc1`, the inhibition is -0.19%.

As to `O=C(NCCCn1ccnc1)C(=O)NCC1OCCN1S(=O)(=O)c1cc(F)ccc1F` (stereo unspecified), the inhibition is 70.1% (active).

In the case of `COc1ccc(-c2cc(C3CCN(c4ncccc4[N+](=O)[O-])CC3)[nH]n2)cc1`, the inhibition is 47.3% (active).

As for `Cc1cc(C)n(-c2nc(N)cc(=O)[nH]2)n1`, the inhibition was 73% (active).

Regarding `CCSc1ccccc1C(=O)N1CCN(c2ncnc3c2nnn3C)CC1`, the inhibition is -12%.

Regarding `CN(C)c1nn(CC(=O)NCc2ccc3c(c2)OCO3)cc1-c1ccc(Cl)cc1`, the inhibition was 1%.

As for `COc1ccc(NC(=O)Cn2ncn3nc(-c4ccc(F)cc4)cc3c2=O)cc1Cl`, the inhibition was 6%.

Consider `CN(C)C(CNC(=O)Nc1ccc2c(c1)OCO2)c1ccsc1` (stereo unspecified), for which the inhibition is -7%.

Turning to `COC(=O)c1ccc(S(=O)(=O)NCC2(c3ccc(F)cc3)CC2)cc1`, the inhibition is -24%.

Consider `CCCN1CCCc2cc(CCNC(=O)Cc3ccc(OC)cc3)ccc21`, for which the inhibition was 57.9%.

`O=C(Nc1ccccc1)N1CCC(c2nnc(C3CC3)s2)CC1`: the inhibition was -7%.

In the case of `O=C(Oc1cccc(Oc2ccccc2)c1)N1CCCCC1`, the inhibition was -33%.

For the molecule `COc1ccccc1CCNC(=O)C(=O)NC[C@@H](c1ccco1)N1CCc2ccccc21`, the inhibition was 8%.

As to `C=CCn1c(C)cc(C2=NNC(=NCC)SC2)c1C`, the inhibition is 29.4%.

Turning to `N#CCCSc1ccccc1NC(=O)c1ccc([N+](=O)[O-])o1`, the inhibition is -9%.

As for `Cc1ccccc1NC(=O)CSc1ccc2nnc(-c3ccccn3)n2n1`, the inhibition is -4.51%.
